This is an account of results in PubChem BioAssay (NCI).

Compounds without any hit were thinned out: in the full panel of roughly 83,000, 20% have a hit.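 Method: cells in 96-well plates; compound added at one concentration; 48 h incubation; percent growth measured; values under 10 scored active.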 Values without a mark were called inactive. Activity calls are given as the source filed them.

Among the test systems are SR leukemia; RPMI-8226 leukemia; OVCAR-8 ovarian; OVCAR-5 ovarian; OVCAR-4 ovarian; SK-OV-3 ovarian; IGROV1 ovarian; OVCAR-3 ovarian; HS 578T breast; T-47D breast; BT-549 breast; MDA-MB-435 melanoma; SW-620 colon; MCF7 breast; HCT-116 colon; HCC-2998 colon; KM12 colon.
Test in all cases: NCI-60 one-dose screen, 48 h (100 = growth as untreated, 0 = no growth, -100 = all killed)
Common to all, as to details: 10 µM unless noted

Turning to `COc1cc2ncnc(Nc3ccc(S(=O)(=O)Nc4cc(C)on4)cc3)c2cc1OCCCN1CCOCC1`, the growth in the test with SR leukemia is 103%; in the test on RPMI-8226 leukemia, 106%; with OVCAR-8 ovarian, 98.2%; in the test on OVCAR-5 ovarian it was 106%; in the test with OVCAR-4 ovarian it was 94.8%; in the test with SK-OV-3 ovarian, 95%. The growth in the test with IGROV1 ovarian was 108%; in the test on OVCAR-3 ovarian, 113%; in the test with HS 578T breast, 103%; with T-47D breast, 84.4%; in the test with BT-549 breast it was 91.6%; in the test on MDA-MB-435 melanoma it was 106%. Moreover, the growth in the test on SW-620 colon was 106%; in the test on MCF7 breast it was 96.1%; in the test on HCT-116 colon it was 102%; in the test on HCC-2998 colon, 107%; in the test on KM12 colon it was 103%.

`CCN1C(=O)N(CC)C2C1NN=c1s/c(=C\c3ccc(F)cc3)c(=O)n12` (stereo not drawn): the growth in the test on SR leukemia was 11.1%; in the test on RPMI-8226 leukemia, 21.3%; in the test with OVCAR-8 ovarian it was 2.37% (active); with OVCAR-5 ovarian it was 33.1%; in the test with OVCAR-4 ovarian it was 46.4%; with SK-OV-3 ovarian it was 37.2%. The growth with IGROV1 ovarian is 23%; in the test with OVCAR-3 ovarian, -25.9% (active); in the test on HS 578T breast, 12.4%; with T-47D breast, 57.8%; in the test on BT-549 breast, 14.5%; in the test on MDA-MB-435 melanoma, -38.8% (active). The growth was 19.6% in the test with SW-620 colon; 18.2% in the test with MCF7 breast; 13.6% in the test on HCT-116 colon; 18.8% in the test on HCC-2998 colon; 7.33% (active) in the test with KM12 colon.

For the compound `COc1ccc(Nc2nc(Nc3cc(C)[nH]n3)c3cc(OC)c(OC)cc3n2)cc1`, the growth was 0.87% [20 µM] (active) in the test with SR leukemia; -50.4% [20 µM] (active) with RPMI-8226 leukemia; -31.2% [20 µM] (active) with OVCAR-8 ovarian; -98% [20 µM] (active) in the test on OVCAR-5 ovarian; -83.9% [20 µM] (active) with OVCAR-4 ovarian; -96.2% [20 µM] (active) with SK-OV-3 ovarian. Also, the growth was -88.8% [20 µM] (active) with IGROV1 ovarian; -63.1% [20 µM] (active) in the test on OVCAR-3 ovarian; -63.1% [20 µM] (active) with HS 578T breast; -52.1% [20 µM] (active) with T-47D breast; -87.5% [20 µM] (active) in the test on BT-549 breast; -97.5% [20 µM] (active) with MDA-MB-435 melanoma. Also, the growth with SW-620 colon was -74.4% [20 µM] (active); in the test on MCF7 breast it was -71.4% [20 µM] (active); in the test on HCT-116 colon, -54.4% [20 µM] (active); with HCC-2998 colon, -73.3% [20 µM] (active); in the test on KM12 colon it was -74% [20 µM] (active).

Regarding `O=c1ccc2nc(-c3ccccc3)nn(-c3ccccn3)c-2c1`, the growth with SR leukemia is 1.2% (active); in the test with RPMI-8226 leukemia it was 35.8%; in the test with OVCAR-8 ovarian, 80%; in the test with OVCAR-5 ovarian, 117%; in the test on OVCAR-4 ovarian, 83.5%; with SK-OV-3 ovarian, 83.9%. For the same compound, the growth in the test on IGROV1 ovarian was 89%; in the test on OVCAR-3 ovarian, -14.9% (active); in the test with HS 578T breast it was 101%; with T-47D breast, -40.9% (active); with BT-549 breast, 108%; in the test with MDA-MB-435 melanoma, 94.6%. The growth with SW-620 colon was -46.2% (active); in the test on MCF7 breast it was -37.1% (active); with HCT-116 colon, 42.7%; in the test on HCC-2998 colon, 103%; in the test with KM12 colon, 104%.

As to `CN1CC(c2ccccc2)C(C(=O)c2ccc(Br)cc2)C12C(=O)Nc1ccccc12` (stereo not drawn), the growth in the test with SR leukemia was 97%; with RPMI-8226 leukemia, 88.2%; with OVCAR-8 ovarian, 98.8%; in the test with OVCAR-5 ovarian, 98.9%; in the test on OVCAR-4 ovarian, 96.3%; with SK-OV-3 ovarian, 93.6%. In addition, the growth is 79.7% in the test with IGROV1 ovarian; 101% with OVCAR-3 ovarian; 94.2% with HS 578T breast; 81.5% with T-47D breast; 111% with BT-549 breast; 106% with MDA-MB-435 melanoma. Also, the growth in the test on SW-620 colon was 95.4%; with MCF7 breast it was 98.5%; with HCT-116 colon it was 86.3%; with HCC-2998 colon, 99.7%; in the test on KM12 colon, 101%.

For `Cc1ccc2nc(/C=C/c3ccc(N(C)C)cc3)cc(C)c2c1`, the growth in the test on SR leukemia was 22.1%; with RPMI-8226 leukemia, 34.1%; with OVCAR-8 ovarian, 41.4%; in the test on OVCAR-5 ovarian, 73.1%; in the test on OVCAR-4 ovarian, 85.5%; in the test on SK-OV-3 ovarian, 31.4%. Also, the growth in the test on IGROV1 ovarian is 49%; with OVCAR-3 ovarian, -2.23% (active); in the test on HS 578T breast it was 34.9%; in the test on T-47D breast it was 34.7%; in the test on BT-549 breast it was 32.3%; in the test with MDA-MB-435 melanoma, -5.17% (active). Also, the growth in the test on SW-620 colon is 10.9%; in the test on MCF7 breast it was 10.1%; in the test with HCT-116 colon, 22.8%; in the test on HCC-2998 colon, 63.9%; in the test with KM12 colon it was 21.5%.

As for `O=C(CSc1nnc(-c2ccc(Cl)c(Cl)c2)n1-c1ccccc1)Nc1ccc(C(=O)/C=C/c2ccc(Cl)cc2)cc1`, the growth with SR leukemia is 76.6%; with RPMI-8226 leukemia it was -11.4% (active); in the test with OVCAR-8 ovarian, 87.9%; in the test with OVCAR-5 ovarian, 96.8%; in the test on OVCAR-4 ovarian, 94.4%; in the test with SK-OV-3 ovarian, 87.9%. The growth was 89.2% in the test with IGROV1 ovarian; 95.5% in the test with OVCAR-3 ovarian; 90.7% with HS 578T breast; 81.8% in the test with T-47D breast; 77.5% in the test with BT-549 breast; 94.3% with MDA-MB-435 melanoma. In addition, the growth was 94.4% in the test on SW-620 colon, 6.82% (active) in the test on HCT-116 colon, 110% in the test with HCC-2998 colon and 99.3% in the test on KM12 colon.
